High-throughput results as filed in PubChem.
An excerpt weighted towards active compounds, which were near 6.8% of everything screened.
MK inhibit – S. pneumoniae MK inhibitors, primary screen, biochemical, PK/LDH-coupled NADH absorbance. hit rate 0.48% among 65,000. purified MK, PK/LDH-coupled NADH absorbance 340 nm. inhibition, % at 10 µM. mevalonate kinase [Streptococcus pneumoniae D39];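 active means ranked among the strongest by inhibition in the single 10 µM screen, a fixed top-ranked set picked for dose follow-up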
A340 absorber – compound light absorbance at 340 nm, profiling panel, artefact control, biochemical, MLSMR library, data from PS, PMK, MK assays; 65,000 tested, under 10 active; compound absorbance at 340 nm, fold over control; fold change at 10 µM; AID 708, 2007;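 active means at 10 µM dose, initial 340 nm absorbance at least 2 fold that of control wells; inactive means change under 2 fold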;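 further: initial absorbance extrapolated from kinetic A340 decline of NADH oxidation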
NADH coupling – inhibitors of PK/LDH coupling enzymes, profiling panel, artefact control, biochemical, MLSMR library. coupled PK/LDH NADH assays, four targets. IC50, µM (highest dose often 10 µM), for the others: top-dose inhibition. hit rate 0.02% among 65,000. AID 774, 2007;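 active means single-dose screening hits from any of four coupled enzyme assays that gave an IC50 when retested across doses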;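 further: the DPM-DC format reads NADH fluorescence rather than 340 nm absorbance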
Fluor 339 460 – intrinsic fluorescence of library compounds, ex339/em460 – biochemical, MLSMR library, data from DPM-DC assay, artefact control, profiling panel; compound autofluorescence, ex339/em460 nm, NADH buffer; active compounds read high; 1 = no-compound wells, NADH background; fluorescence fold increase at 10 µM; hit rate 5.5% among 65,000; AID 709, 2007;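 active means at 10 µM, mean starting fluorescence two-fold or more over control wells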;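 further: signal is the first read of a kinetic run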
PMK inhibit – S. pneumoniae PMK inhibitors, primary screen, biochemical, mevalonate pathway, pilot trial included | phosphomevalonate kinase (Streptococcus pneumoniae D39) | purified PMK, PK/LDH-coupled NADH absorbance 340 nm | inhibition, % at 10 µM | hit rate 0.49% among 65,000 | AID 539, 2006;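 active means top-ranked compounds by inhibition in the single 10 µM screen, taking a fixed number of the strongest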;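 further: 0% = full reaction with DMSO carrier and 100% = background rate without enzyme reaction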
DPM-DC inhibit – S. pneumoniae DPM-DC inhibitors, primary screen, biochemical, PK/LDH-coupled NADH fluorescence; AID 556, 2006; calls only at 10 µM; purified DPM-DC; diphosphomevalonate decarboxylase (Streptococcus pneumoniae D39); hit rate 0.49% among 65,000;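 active means the 320 compounds with the highest percent inhibition in the single-dose primary screen, excluding strongly autofluorescent ones, cut at about 32% in these data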;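 further: kinetic rate of NADH fluorescence loss reporting ADP formed by the decarboxylase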
* hit, by the source's call; i = inactive; . = no result given; + = active, no number.

SMILES	MK inhibit	A340 absorber	NADH coupling	Fluor 339 460	PMK inhibit	DPM-DC inhibit
COc1cc(CCC(=O)N2CCN(c3ccc(N4CCOCC4)nn3)CC2)cc(OC)c1OC	8.0	1.03	12.0%	2.16*	15.0	.
Cc1cccc(NC(=O)CCCCCN2C(=O)c3ccccc3C2=O)n1	3.0	1	2.0%	1.05	11.0	i
O=S(=O)(O)C1CCNCC1	0.0	1.02	0.0%	1.08	0.0	i
N#Cc1c2c(c(NCCCN3CCOCC3)n3c1nc1ccccc13)CCC2	7.0	1	12.0%	3.03*	17.0	i
CCOC(=O)c1[nH]c2ccc(OC)cc2c1NC(=O)OC	11.0	1.07	11.0%	3.63*	10.0	.
CC1(C)CC(=O)C2(CC3=C(CC(C)(C)CC3=O)O2)C(=O)C1	8.0	1.03	7.0%	1.03	11.0	i
CC(=O)N1CSCC1C(=O)N1CCN(c2ccc(N3CCOCC3)nn2)CC1 (stereo not given)	10.0	0.99	12.0%	2.13*	13.0	.
COc1ccc(-c2ccc(-c3nnc(Cc4ccc(OC)c(OC)c4)o3)cc2)cc1	4.0	1.05	7.0%	2.58*	6.0	i
COC(=O)Nc1c(C(=O)OC)cc(OC)c(OC)c1OC	8.0	1.04	7.0%	1.21	12.0	i
O=C(/C=N/O)NCc1ccncc1	1.0	0.99	3.0%	1.03	15.0	i
COc1ccc(-c2nnc3sc(COc4ccccc4)nn23)cc1	0.0	1.01	3.0%	1.12	10.0	i
COc1ccc(NC(=O)Cc2nn(C)c(=O)c3ccccc23)c2ncccc12	0.0	1.02	6.0%	1.1	14.0	i
CCOC(=O)c1cncc(NC(=O)c2ccccc2)c1	8.0	1.03	20.0%	0.61	16.0	+
Cc1ccc2nc3c(cc(C#N)c(=O)n3-c3nccs3)c(=O)n2c1	8.0	1.06	9.0%	3.81*	9.0	.
COc1ccccc1OCc1nnc(SCC(=O)N2CCCCC2)n1-c1ccccc1	0.0	1.02	7.0%	0.97	7.0	i
COc1ccccc1NC(=O)c1oc2ccccc2c1NC(=O)c1ccco1	10.0	1.04	9.0%	5.01*	7.0	.
C/C=C/Cn1c(N(C)Cc2ccccc2)nc2c1c(=O)[nH]c(=O)n2C	0.0	1.05	16.0%	0.54	11.0	+
CCOc1ccc(-c2cc(C(=O)O)c3ccccc3n2)c(OCC)c1	6.0	1.13	6.0%	1.78	0.0	i
Cc1nc(NCCO)c(C#N)c2c1COC(C)(C)C2	0.0	1.06	2.0%	1.98	3.0	.
CCCCNC(=O)NS(=O)(=O)c1ccc(C(=O)OC)o1	0.0	1.06	1.0%	1.15	3.0	i
CCN(CC)S(=O)(=O)c1ccc2[nH]cc(C(=O)NCCN3CCCCC3C)c(=O)c2c1 (stereo not given)	0.0	1.08	8.0%	2.97*	13.0	i
Cc1cccc(N(CC(=O)NCC2CCCO2)C(=O)CCC(=O)Nc2cc(C)on2)c1 (stereo not given)	2.0	1.05	1.0%	1.12	0.0	i
COc1ccc(-c2nnc(SCc3ncc(-c4ccccc4)o3)o2)cc1	0.0	1.01	3.0%	1.14	9.0	i
